Laboratory results as given in PubChem BioAssay (NCI).
About 83,000 compounds went through this panel and 20% of them were active in at least one assay; those are over-represented in the sample as a whole.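 Negative percent growth values reflect cell death: -40 means 40% of the cells present at the start died, and -100 means all died.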 A number with no mark means an inactive call. Active and inactive are the calls of the source.

Tested on: HT29 colon
Test: NCI-60 one-dose screen, 48 h (100 = growth as untreated, 0 = no growth, -100 = all killed)
Conditions: 10 µM unless noted
Description: Growth inhibition of the HT29 human tumor cell line is measured as a screen for anti-cancer activity. Cells are grown in 96 well plates and exposed to the test compound for 48 hours. Compounds are tested at a single concentration, which is 10^-5 M for most compounds. The reported endpoint is percent growth (GI% or GIPRCNT), where numbers from 0 - 100% represent growth inhibition, and numbers from -100% - 0 represent cell death. For example, a value of 40 represents 60% growth inhibition. A value of 0 means no net growth occurred over the course of the experiment. A value of -40 indicates 40% of cells at the beginning of the experiment died by the end of the experiment. A value of -100 means all cells are dead at the end of the experiment.
NCI-60 Human Tumor Cell Lines Screen was performed using the standard one-dose NCI protocol, which is described in more detail at https://dtp.cancer.gov/discovery_development/nci-60/default.htm.
Compounds with GIPRCNT values below 10 were considered active. Activity score was based on GIPRCNT using the following formula: […]
Score is 0 for GIPRCNT values of 100 or above, 50 for GIPRCNT values of 0, and 100 for GIPRCNT values of -100.

Point of comparison: `Cn1cc(-c2nc(-c3c[nH]c4ncccc34)cs2)c2cc(Cl)ccc21`, growth 38.5%. Against it:
- COc1ccc2c(c1)c(-c1nc(-c3c[nH]c4ncccc34)cs1)cn2CCNC(=O)OC(C)(C)C — higher, 71.3%
- CCCCN1CCCCn2c1nc1c2c(=O)n(C)c(=O)n1C — higher, 102%
- NCCNc1nc(-c2ccccc2)nc2nc(-c3ccccc3)oc12 — higher, 71.6%
- COc1ccc(C2c3ccccc3NC(=O)N2C2CCN(C)CC2)c(OC)c1 (stereo not given) — higher, 100%
- Oc1cc(/C=C/c2nc(N3CCOCC3)c3cc(Cl)c(Cl)cc3n2)cc(O)c1O — higher, 120%
- Cn1cccc1/C=C1/SC(=S)N(CCc2ccc(O)cc2)C1=O — higher, 94.9%
- COC(=O)[C@]12CC[C@@H](C)[C@H](C)[C@@H]1C1=CC(=O)[C@@H]3[C@@]4(C)C[C@@H](OC(C)=O)[C@H](OC(C)=O)[C@@](C)(COC(C)=O)[C@@H]4C(=O)C[C@@]3(C)[C@]1(C)CC2 — higher, 40.4%
- NC1=C(C/C(N)=N\O)C(c2ccccc2Cl)c2c(ccc3ccccc23)O1 (stereo not given) — higher, 97.1%
- N#Cc1c(-c2ccc(O)cc2)c2c(N)nn(-c3ccccc3)c2[nH]c1=O — higher, 111%
- COc1cccc(-c2nn(-c3ccccc3)cc2-c2ccnc(NCCCNS(=O)(=O)c3ccc(Cl)cc3)c2)c1 — lower, 11.3%
- CC(C)(C)c1[nH]nc2c1C(c1cc3ccccc3[nH]c1=O)Nc1cc(C(=O)OCc3ccccc3)ccc1N2 (stereo not given) — higher, 62.1%
- C[C@H]1OC(=O)/C=C/[C@@H](O)[C@@H](O)CCCCCCCC[C@@H]1O — higher, 87%
- CCCCC/C(=C\c1ccccc1)C1OC(C)C(C)O1 (stereo not given) — higher, 81.3%
- COC(=O)CCCCCn1c2ccccc2c2c3c(c4c5ccccc5[nH]c4c21)C(=O)N(O)C3=O — lower, 24%
- N#C/C(=C\c1ccc(-c2ccc(Br)cc2)o1)c1nc(-c2ccco2)cs1 — higher, 99.5%
- CN(C)CCCC1(c2ccc(F)cc2)OCc2cc(-c3ccc(C(F)(F)F)nc3)ccc21 (stereo not given) — higher, 64.8%
- COc1cc2c(cc1-c1c(C)noc1C)ncc1nc(C3CC3)n([C@H](C)COC(F)F)c12 — lower, 17.3%
- CCN(CC)CCCCCNc1cc(OC(=O)c2ccccc2)cc2cccnc12 — lower, 20.3%
- COc1ccc(/C(=C\c2ccc3c(c2)OCO3)C(=O)Nc2nc3ccccc3s2)cc1OC — higher, 90.3%
- O=c1c(CNc2ccc(S(=O)(=O)Nc3ncccn3)cc2)coc2ccccc12 — higher, 110%
- Cc1ccc2c(c1)c1nc3cc(C)c(C)cc3nc1n2CCN(C)C — lower, 19%
- NCCn1cc(-c2nc(-c3c[nH]c4ncccc34)cs2)c2ccccc21 — higher, 98.2%
- CCc1nnc(NC(=O)c2ccoc2COc2ccccc2)s1 — lower, 28.6%
- CCN(CC)CCCCCCNc1ccnc2cc(Cl)ccc12 — lower, 27%
- CCC(CC)C(=O)OC(C)COc1ccc(C(C)(C)C)cc1 (stereo not given) — higher, 71.7%
- O=C1c2ccccc2NC(c2cn(-c3ccccc3)nc2-c2cccnc2)N1Cc1ccccc1 (stereo not given) — higher, 84.5%
- O=C1c2cccc3cccc(c23)C(=O)N1CC#Cc1ccc2c3c(cccc13)C(=O)N(CCO)C2=O — higher, 96.5%
- COc1cc2nc(Cl)nc(Nc3cccc(C(=O)/C=C/c4ccc(F)cc4)c3)c2cc1OC — lower, 16.1%
- COC(=O)[C@]12CC[C@@H](C)[C@H](C)[C@@H]1C1=CC[C@@H]3[C@@]4(C)CC(=O)[C@H](OC(=O)c5ccco5)[C@@]5(C)COC(=C45)C[C@@]3(C)[C@]1(C)CC2 — lower, 20.1%

`c1cnc2[nH]cc(-c3csc(-c4cn(CCCN5CCCCC5)c5ccccc45)n3)c2c1` was tested, and the growth was -55.8% (active).
For `O=C1/C(=C\C(Cl)=C/c2ccc([N+](=O)[O-])cc2)SC(=S)N1CCc1ccc(O)cc1`, the growth was -15.3% (active).
`CC1(C)C(=O)/C(=C\c2cccnc2)C[C@]2(C)[C@H]3CC[C@@H]4[C@@H](C(=O)/C=C/c5ccncc5)CC[C@@]4(C)[C@]3(C)CC[C@@H]12` was tested, and the growth was 9.87% (active).
For `CCCCC[C@H]1C/C=C2/C(=O)C=C[C@@H]2C/C=C\CCCC(=O)O[C@@H](CCCCC)C/C=C2/C(=O)C=C[C@@H]2C/C=C\CCCC(=O)O1`, the growth was -77.9% (active).
`COc1ccc2c(c1)c(-c1nc(-c3c[nH]c4ncccc34)cs1)cn2CCCN1CCCCC1` was tested, and the growth was -51.8% (active).
For `COc1cnc2c(c1)C(=O)c1c-2n(CCCNCCN2CCOCC2)c(=O)c2cc([N+](=O)[O-])ccc12`, the growth was 1.17% (active).
For `CN1CCN(CCOc2ccc(-c3cnc4c(-c5ccccc5F)cnn4c3)cc2)CC1`, the growth was -38% (active).
With `CC(CNc1nc(Nc2ccc(Cl)c(Cl)c2)nc(C(Cl)(Cl)Cl)n1)N(C)C` (stereo not given) the growth was -76.3% (active).
In the case of `COc1ccc2c(c1)c1nc3cc(C)c(C)cc3nc1n2CCN(C)C`, the growth is reported as -1.79% (active).

`CC[C@]12C=CCN3CC[C@@]4(c5cc([C@H]6CCC(=O)N6)c(OC)cc5N(C)[C@H]4[C@@](O)(C(=O)OC)[C@@H]1OC(C)=O)[C@@H]32` was tested, and the growth was 103% [2.5 µM].
